# Assay results from the supplement of paper PMC10849652.
# About 7,900 targets were measured; listed, in parts, are those with a hit and a random draw of the rest. About 0.6% of all pairs of compound and target were hits. Unmarked numbers belong to inactive results.
# Key:
# Test in all cases: log2 fold change, soluble protein after heating vs DMSO (PISA); higher = thermal stabilisation; K562 cells, 10 uM, 30 min; active = over 0.2 and 3.5 SD of the protein, either way, in both replicates (recomputed)
# [1] = compound: CN1CCN(CCOc2cc(OC3CCOCC3)c3c(Nc4c(Cl)ccc5c4OCO5)ncnc3c2)CC1 [saracatinib]
# Outline: (§1)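 K562 cells (2×10^6 cells/mL) were treated with 10 μM compound for 30 min, and aliquots were heated for 3 min over 48°C-58°C. Pooled aliquots were extracted in PBS with 0.5% NP-40 at 4°C, and the supernatant after 21,000xg for 90 min was measured by TMTpro 16plex LC-MS/MS with channel sums equalised. Reported thermal stability, relative to control samples and from duplicates, is a log2 fold change.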
# [2] = compound: CN1CCN(c2nc(C3=C(c4c[nH]c5ccccc45)C(=O)NC3=O)c3ccccc3n2)CC1 [sotrastaurin]
# Outline: as §1
# [3] = compound: CN1CC[C@H](c2c(O)cc(O)c3c(=O)cc(-c4ccccc4Cl)oc23)[C@H](O)C1 [alvocidib]
# Outline: as §1
# [4] = compound: CN1CCc2c(c3ccccc3n2Cc2ccc(C(=O)NO)cc2)C1 [Tubastatin A]
# Outline: as §1
# [5] = compound: CNC(=O)C1=CC=CC=C1NC2=NC(=NC=C2Cl)NC3=C(C=C(C=C3)N4CCOCC4)OC
# Outline: as §1
# [6] = compound: CNC(=O)c1ccc(Nc2ncc(C(F)(F)F)c(NCc3nccnc3N(C)S(C)(=O)=O)n2)cc1 [defactinib]
# Outline: as §1
# [7] = compound: CNCc1ccc(-c2[nH]c3cc(F)cc4c3c2CCNC4=O)cc1 [rucaparib]
# Outline: as §1
# [8] = compound: CNc1nc(-c2ccc3c(N)n[nH]c3c2)cc(N2C[C@@H](C(=O)NC3CCCCC3)CC[C@H]2C)n1
# Outline: as §1
# [9] = compound: COC(=O)N[C@@H](C)CNc1nccc(-c2cn(C(C)C)nc2-c2cc(Cl)cc(NS(C)(=O)=O)c2F)n1 [encorafenib]
# Outline: as §1
# [10] = compound: COC(=O)[C@H](CCSC)NC(=O)C1=C(C=C(C=C1)NC[C@H](CS)N)C2=CC=CC=C2
# Outline: as §1
# Sequence of UniProt Q53H47 (Q53H47 whole entry, looked up): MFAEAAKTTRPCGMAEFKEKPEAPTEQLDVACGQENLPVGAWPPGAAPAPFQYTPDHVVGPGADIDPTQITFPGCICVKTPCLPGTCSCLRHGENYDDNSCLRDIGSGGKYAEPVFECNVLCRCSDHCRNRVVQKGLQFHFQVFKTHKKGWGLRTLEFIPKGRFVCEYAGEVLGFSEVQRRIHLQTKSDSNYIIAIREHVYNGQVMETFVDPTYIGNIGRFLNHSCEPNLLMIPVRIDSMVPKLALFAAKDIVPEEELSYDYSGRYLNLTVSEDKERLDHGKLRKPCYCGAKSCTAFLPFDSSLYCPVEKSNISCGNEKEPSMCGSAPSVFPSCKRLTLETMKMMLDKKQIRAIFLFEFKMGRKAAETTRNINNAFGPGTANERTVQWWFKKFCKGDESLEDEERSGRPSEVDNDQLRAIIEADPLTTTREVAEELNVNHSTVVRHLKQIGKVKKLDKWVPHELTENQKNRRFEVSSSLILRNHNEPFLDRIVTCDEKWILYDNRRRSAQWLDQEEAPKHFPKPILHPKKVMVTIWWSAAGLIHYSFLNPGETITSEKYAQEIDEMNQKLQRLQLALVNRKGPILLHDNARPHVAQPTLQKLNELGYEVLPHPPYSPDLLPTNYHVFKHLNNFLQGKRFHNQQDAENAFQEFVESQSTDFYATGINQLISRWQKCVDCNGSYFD
# Sequence of UniProt Q9UKL0 (Q9UKL0 whole entry, looked up): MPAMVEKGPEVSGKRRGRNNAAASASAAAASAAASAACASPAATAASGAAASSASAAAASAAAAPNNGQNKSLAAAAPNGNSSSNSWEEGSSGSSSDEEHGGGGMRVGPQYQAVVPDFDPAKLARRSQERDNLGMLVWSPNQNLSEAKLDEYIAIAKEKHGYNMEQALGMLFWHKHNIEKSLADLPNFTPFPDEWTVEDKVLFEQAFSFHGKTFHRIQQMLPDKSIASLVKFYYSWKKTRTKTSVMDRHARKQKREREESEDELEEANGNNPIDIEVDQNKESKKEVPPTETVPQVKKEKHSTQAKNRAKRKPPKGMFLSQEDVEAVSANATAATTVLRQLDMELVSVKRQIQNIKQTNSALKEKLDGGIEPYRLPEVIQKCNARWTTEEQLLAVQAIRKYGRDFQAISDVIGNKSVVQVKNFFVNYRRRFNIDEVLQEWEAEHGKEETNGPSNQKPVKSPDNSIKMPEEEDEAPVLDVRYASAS
# Sequence of UniProt Q15436 (Q15436 whole entry, looked up): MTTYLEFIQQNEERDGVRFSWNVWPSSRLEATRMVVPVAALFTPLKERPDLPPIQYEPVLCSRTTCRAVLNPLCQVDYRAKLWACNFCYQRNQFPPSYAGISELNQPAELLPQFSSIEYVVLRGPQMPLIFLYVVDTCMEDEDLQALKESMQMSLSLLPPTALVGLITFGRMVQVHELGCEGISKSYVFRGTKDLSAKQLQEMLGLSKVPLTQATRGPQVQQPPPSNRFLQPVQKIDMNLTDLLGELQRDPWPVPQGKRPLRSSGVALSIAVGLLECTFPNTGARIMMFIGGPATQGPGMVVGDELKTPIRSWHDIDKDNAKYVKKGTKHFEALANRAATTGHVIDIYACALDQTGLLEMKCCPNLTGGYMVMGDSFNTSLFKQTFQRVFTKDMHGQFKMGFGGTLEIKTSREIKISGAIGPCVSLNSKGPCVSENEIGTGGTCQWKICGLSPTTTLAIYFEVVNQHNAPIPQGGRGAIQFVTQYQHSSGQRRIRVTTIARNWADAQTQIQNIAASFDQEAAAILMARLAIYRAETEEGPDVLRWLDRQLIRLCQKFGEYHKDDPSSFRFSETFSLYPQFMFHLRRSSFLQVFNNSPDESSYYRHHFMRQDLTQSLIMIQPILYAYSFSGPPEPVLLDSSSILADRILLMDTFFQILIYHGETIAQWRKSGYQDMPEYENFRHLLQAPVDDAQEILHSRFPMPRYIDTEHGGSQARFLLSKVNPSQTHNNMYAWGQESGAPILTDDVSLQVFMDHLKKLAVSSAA
# Sequence of UniProt Q9H082 (Q9H082 whole entry, looked up): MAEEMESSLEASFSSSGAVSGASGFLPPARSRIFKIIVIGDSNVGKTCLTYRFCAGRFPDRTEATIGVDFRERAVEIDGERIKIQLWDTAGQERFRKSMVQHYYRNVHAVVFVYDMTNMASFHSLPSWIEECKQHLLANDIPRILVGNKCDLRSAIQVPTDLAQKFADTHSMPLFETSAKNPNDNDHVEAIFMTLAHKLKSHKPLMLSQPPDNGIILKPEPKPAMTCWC
# Sequence of UniProt Q96DM3 (Q96DM3 whole entry, looked up): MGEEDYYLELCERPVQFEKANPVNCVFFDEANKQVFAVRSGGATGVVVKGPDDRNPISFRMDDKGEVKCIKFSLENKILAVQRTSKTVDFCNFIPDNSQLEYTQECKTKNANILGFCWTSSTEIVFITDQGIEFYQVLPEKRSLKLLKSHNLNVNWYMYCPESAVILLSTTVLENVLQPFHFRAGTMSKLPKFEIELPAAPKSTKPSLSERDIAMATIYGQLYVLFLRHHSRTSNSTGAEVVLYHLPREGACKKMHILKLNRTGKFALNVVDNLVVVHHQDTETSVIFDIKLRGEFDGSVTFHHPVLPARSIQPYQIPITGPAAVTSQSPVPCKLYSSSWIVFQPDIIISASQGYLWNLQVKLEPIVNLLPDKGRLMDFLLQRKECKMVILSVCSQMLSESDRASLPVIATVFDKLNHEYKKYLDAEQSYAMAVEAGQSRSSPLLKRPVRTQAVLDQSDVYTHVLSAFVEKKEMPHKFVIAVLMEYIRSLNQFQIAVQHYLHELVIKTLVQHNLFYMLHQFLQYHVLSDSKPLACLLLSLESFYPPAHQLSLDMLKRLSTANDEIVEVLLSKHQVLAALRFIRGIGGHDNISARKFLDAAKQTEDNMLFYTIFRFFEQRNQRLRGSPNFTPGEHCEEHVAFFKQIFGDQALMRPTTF
# Sequence of UniProt Q9P2N5 (Q9P2N5 whole entry, looked up): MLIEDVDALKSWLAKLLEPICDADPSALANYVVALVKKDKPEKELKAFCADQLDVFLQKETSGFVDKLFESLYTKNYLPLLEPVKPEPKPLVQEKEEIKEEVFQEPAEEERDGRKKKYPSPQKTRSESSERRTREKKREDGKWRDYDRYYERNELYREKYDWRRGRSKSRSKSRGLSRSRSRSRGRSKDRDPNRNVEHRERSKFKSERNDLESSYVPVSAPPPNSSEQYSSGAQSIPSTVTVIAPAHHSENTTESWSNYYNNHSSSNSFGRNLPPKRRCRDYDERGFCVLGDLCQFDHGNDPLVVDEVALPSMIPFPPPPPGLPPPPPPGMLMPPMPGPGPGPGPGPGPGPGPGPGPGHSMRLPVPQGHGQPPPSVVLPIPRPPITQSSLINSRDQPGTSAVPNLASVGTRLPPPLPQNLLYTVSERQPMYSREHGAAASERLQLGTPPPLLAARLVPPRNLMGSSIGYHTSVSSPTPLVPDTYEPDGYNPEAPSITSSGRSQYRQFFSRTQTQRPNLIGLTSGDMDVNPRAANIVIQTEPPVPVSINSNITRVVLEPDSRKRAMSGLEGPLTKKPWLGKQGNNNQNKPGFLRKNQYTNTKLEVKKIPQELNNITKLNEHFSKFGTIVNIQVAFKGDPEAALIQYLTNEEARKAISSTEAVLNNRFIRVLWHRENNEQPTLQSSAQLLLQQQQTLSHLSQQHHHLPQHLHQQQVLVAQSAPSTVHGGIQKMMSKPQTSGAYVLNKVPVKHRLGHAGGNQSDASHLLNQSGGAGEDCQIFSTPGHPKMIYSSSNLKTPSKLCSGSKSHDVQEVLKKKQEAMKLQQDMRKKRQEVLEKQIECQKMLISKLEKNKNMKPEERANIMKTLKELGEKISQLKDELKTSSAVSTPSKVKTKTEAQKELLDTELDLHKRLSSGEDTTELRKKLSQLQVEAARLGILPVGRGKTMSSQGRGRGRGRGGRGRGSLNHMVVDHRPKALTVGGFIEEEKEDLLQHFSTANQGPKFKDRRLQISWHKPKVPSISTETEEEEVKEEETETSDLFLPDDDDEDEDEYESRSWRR
# Sequence of UniProt Q99961 (Q99961 whole entry, looked up): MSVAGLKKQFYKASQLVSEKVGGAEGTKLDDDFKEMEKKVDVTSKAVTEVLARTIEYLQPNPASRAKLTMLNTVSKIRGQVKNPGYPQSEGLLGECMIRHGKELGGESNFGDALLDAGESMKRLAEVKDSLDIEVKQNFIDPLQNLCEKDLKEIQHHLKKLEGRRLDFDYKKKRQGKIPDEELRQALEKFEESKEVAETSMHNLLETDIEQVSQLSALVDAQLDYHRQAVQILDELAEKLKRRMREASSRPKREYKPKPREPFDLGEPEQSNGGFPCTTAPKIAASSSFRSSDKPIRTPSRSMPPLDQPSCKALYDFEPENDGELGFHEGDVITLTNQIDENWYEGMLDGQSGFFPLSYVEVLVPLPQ
# Sequence of UniProt P63208 (P63208 whole entry, looked up): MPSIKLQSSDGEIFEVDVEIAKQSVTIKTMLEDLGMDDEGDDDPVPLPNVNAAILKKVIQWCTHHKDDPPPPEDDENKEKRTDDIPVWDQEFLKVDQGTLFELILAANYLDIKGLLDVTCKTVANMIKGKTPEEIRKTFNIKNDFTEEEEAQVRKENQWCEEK
# Sequence of UniProt O00560 (O00560 whole entry, looked up): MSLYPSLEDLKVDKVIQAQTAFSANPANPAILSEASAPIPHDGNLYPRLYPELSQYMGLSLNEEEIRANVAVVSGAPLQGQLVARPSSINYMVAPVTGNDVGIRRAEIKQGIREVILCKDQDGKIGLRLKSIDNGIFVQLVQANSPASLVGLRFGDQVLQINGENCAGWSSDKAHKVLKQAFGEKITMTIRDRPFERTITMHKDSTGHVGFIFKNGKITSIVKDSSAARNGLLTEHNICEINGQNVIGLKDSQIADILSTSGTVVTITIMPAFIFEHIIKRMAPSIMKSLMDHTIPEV
# Sequence of UniProt Q9NX18 (Q9NX18 whole entry, looked up): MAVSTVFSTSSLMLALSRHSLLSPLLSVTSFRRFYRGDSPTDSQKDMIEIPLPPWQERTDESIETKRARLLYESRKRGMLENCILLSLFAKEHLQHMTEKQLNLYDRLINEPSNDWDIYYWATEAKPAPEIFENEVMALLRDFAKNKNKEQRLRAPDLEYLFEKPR
Target,log2 fold change [1],log2 fold change [2],log2 fold change [3],log2 fold change [4],log2 fold change [5],log2 fold change [6],log2 fold change [7],log2 fold change [8],log2 fold change [9],log2 fold change [10]
RMC1 (UniProt Q96DM3),-0.002,-0.01,-0.105,0.007,0.014,-0.041,0.029,0.014,-0.013,-0.018
SDCBP (UniProt O00560),-0.012,0.021,-0.096,0.025,0.007,0.042,0.117,-0.541 (active),0.06,-0.001
SH3GL1 (UniProt Q99961),-0.157,-0.163,-0.118,0.092,-0.035,-0.116,0.022,0.054,0.062,-0.043
RSF1 (UniProt Q96T23),0,-0.209,-0.188,0.181,0.035,-0.407 (active),0.026,0.048,0.029,-0.086
RCOR1 (UniProt Q9UKL0),-0.011,-0.047,-0.066,0.028,-0.017,-0.119,-0.005,0.073,0,-0.002
RPS3A (UniProt P61247),-0.034,0.015,0.171,0.075,0.105,0.192,0.101,0.069,0.047,-0.018
SDHAF2 (UniProt Q9NX18),0.08,-0.035,-0.026,0.037,0.016,-0.002,0.115,-0.078,-0.003,0.01
RCOR3 isoform 3 (UniProt Q9P2K3),-0.142,-0.011,-0.15,0.142,-0.019,-0.073,0.075,-0.044,0.026,-0.062
RPS20 isoform 2 (UniProt P60866),-0.1,0.019,0.196,0.054,0.066,0.216,0.093,-0.009,0.041,0.001
RABGGTA (UniProt Q92696),0.013,0.102,-0.079,-0.044,-0.034,-0.034,-0.015,0.001,0.004,-0.024
RBM27 (UniProt Q9P2N5),0.04,-0.039,-0.141,0.013,-0.297 (active),-0.303 (active),-0.015,0.033,-0.011,-0.042
SEC23A (UniProt Q15436),0.133,0.008,-0.066,-0.008,-0.019,-0.078,0.296 (active),0.037,-0.171,-0.035
SETMAR (UniProt Q53H47),-0.007,-0.132,-0.029,-0.402,0.006,-0.026,-0.004,0.005,0.198,-0.084
RAB33B (UniProt Q9H082),0.158,0.057,0.038,0.013,-0.01,-0.005,0.035,-0.031,0,0.032
SKP1 (UniProt P63208),0.157,-0.023,-0.032,0.002,0.165,0.066,-0.051,0.028,-0.005,0.072
